PI5P4Ka inh – inhibitors of human PI5P4K alpha; P48426; PI5P4Kalpha enzyme, ADP-Glo luminescence, 60 min; active compounds read low; max response, %; 1.2% of 330,000 active; active = max response of -50% or lower; inconclusive = between -30% and -50%; inactive = -30% or higher; also: value at the top dose of about 77 µM; % is scaled to controls: 0 for no effect and ±100 for the full control effect
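qHTS, 1536-well: enzyme/substrate mix, compound by pin tool, 5 microM ATP final; RT 60 min; ADP-Glo reagents 1 (45 min) then 2 (30 min); luminescence.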
L3MBTL1 inh – inhibitors of human L3MBTL1; Q9Y468; 0.66% of 230,000 active; AID 485360; Potency, µM (series often up to 57.1 µM), for the others: at the highest dose activity, negative = inhibition, actives largely listed as inhibitors; AlphaScreen L3MBTL1–H3K9me1 peptide binding; also: potency is read from the fitted curve at half-maximal effect; % is scaled to controls: 0 for no effect and ±100 for the full control effect; nearly all actives have a fitted effect of over 60% in size
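L3MBTL1 50 nM + b-AHA-H3(1-15)K9me1 75 nM, 30 min RT; compound added, 30 min RT; streptavidin donor/Ni-chelate acceptor beads 10 ug/mL each final, 30 min RT dark; AlphaScreen read.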
G9a block – G9a (human) methyltransferase inhibition; Q96KQ7; Potency, µM (titrated, usually from 102 µM), for inactives: at the highest dose activity, negative = inhibition, hits mostly inhibitors; AID 504332; 8.8% of 350,000 active; G9a H3K9 monomethylation, AlphaScreen, 2 h; also: potency is read from the fitted curve at half-maximal effect; % is scaled to controls: 0 for no effect and ±100 for the full control effect; nearly all actives have a fitted effect of over 75% in size
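Compounds were preincubated with 20 nM G9a for 15 min, after which biotinylated H3K9 peptide (500 nM) and SAM (20 uM) started a 2 h room-temperature reaction. Monomethylated product was quantified by antibody-based AlphaScreen chemiluminescence.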
HP1b binding inh – inhibitors of HP1-beta chromodomain binding to methylated histone tails. AlphaScreen HP1-beta / biotin-H3K9me3 peptide binding. Potency, µM (doses to about 114 µM), without a hit: at the top dose activity change, negative = inhibition, usual class: inhibitors. 0.56% of 390,000 active; also: potency is read from the fitted curve at half-maximal effect; nearly all actives have a fitted effect of over 70% in size
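Compound inhibition of the preformed complex between 50 nM HP1-beta and 50 nM biotinylated H3K9me3 peptide was read by AlphaScreen. Buffer was PBS pH 7.4 with 0.01% Tween-20. Incubations ran 30 min at room temperature, with 10 ug/mL donor/acceptor beads.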
JMJD2A Tudor – blocks the human JMJD2A Tudor domain. O75164. AlphaScreen JMJD2A-Tudor / H3K4me3 peptide binding. Potency, µM (doses to about 114 µM), for the others: top-dose activity change, negative = inhibition, actives largely listed as inhibitors. 4.4% of 390,000 active. AID 504339; also: potency is read from the fitted curve at half-maximal effect; % is scaled to controls: 0 for no effect and ±100 for the full control effect; nearly all actives have a fitted effect of over 50% in size
Target sequence (O75164 whole entry, looked up, the tested form may be a part): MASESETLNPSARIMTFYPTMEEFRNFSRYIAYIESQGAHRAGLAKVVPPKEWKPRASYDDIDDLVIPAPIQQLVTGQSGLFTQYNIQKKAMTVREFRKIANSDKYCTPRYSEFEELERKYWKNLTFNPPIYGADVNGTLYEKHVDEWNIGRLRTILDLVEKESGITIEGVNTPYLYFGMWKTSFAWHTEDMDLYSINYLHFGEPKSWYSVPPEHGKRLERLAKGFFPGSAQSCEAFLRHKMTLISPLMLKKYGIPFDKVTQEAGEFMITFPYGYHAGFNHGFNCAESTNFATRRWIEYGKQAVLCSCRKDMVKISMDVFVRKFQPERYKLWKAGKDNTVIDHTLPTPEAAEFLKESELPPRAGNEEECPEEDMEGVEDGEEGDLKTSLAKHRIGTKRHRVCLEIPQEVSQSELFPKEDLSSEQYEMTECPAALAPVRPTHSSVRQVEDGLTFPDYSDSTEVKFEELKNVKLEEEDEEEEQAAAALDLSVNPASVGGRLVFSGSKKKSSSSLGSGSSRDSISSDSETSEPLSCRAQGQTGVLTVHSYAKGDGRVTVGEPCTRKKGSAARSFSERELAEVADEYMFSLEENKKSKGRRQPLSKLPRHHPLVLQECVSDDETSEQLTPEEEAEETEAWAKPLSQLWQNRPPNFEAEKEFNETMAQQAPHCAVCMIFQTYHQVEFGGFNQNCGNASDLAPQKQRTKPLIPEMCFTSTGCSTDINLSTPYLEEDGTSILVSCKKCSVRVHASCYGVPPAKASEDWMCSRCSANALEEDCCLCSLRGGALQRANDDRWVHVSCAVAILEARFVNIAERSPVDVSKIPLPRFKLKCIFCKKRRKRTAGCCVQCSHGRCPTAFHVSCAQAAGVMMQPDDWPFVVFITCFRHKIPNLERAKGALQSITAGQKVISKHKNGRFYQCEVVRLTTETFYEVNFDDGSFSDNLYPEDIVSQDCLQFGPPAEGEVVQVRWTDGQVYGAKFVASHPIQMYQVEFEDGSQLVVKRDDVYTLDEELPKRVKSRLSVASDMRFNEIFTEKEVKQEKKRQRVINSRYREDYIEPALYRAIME
BAZ2B inh – blocks human BAZ2B | 4.4% of 360,000 active | Potency, µM (series often up to 114 µM), inactives show at the highest dose activity change, negative = inhibition, usual class: inhibitors | Q9UIF8 | AlphaScreen BAZ2B-H3K14Ac peptide displacement; also: potency is read from the fitted curve at half-maximal effect; % is scaled to controls: 0 for no effect and ±100 for the full control effect; nearly all actives have a fitted effect of over 60% in size
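Multi-concentration screen (max 110 uM) measuring displacement of acetylated histone H3 peptide from BAZ2B by AlphaScreen, using 50 nM protein, 50 nM peptide and 10 ug/mL streptavidin donor plus Ni-chelate acceptor beads.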
An asterisk follows results filed as active; ? = inconclusive; . = no result shown; [ ] = dose if it differs, or a comment. Most compounds without a hit are left out; they make up all but 11% or so of the library. Unless noted, calls follow the shape of the dose curve; as a rule, active = well fitted inhibition curve with a large enough effect; inconclusive = small, poorly fitted or top-dose-only effect; inactive = no such curve, though single readings can be large or run the other way.

SMILES | PI5P4Ka inh | L3MBTL1 inh | G9a block | HP1b binding inh | JMJD2A Tudor | BAZ2B inh
Cc1ccc2ccc3cc(C(=O)Nc4ccc(C)c(F)c4)nc3c2[nH]1 | . | . | ? | 23% | -19% | 6%[57.1 µM]
COc1ccc(N2CC(C(=O)Nc3nnc(SCC(=O)NC4CCCC4)s3)CC2=O)cc1 (stereo unspecified) | -22 | . | 32µM* | 15% | ? | -13%
COc1cc(SC)ccc1C(=O)N1CCN(c2ccc(O)cc2)CC1 | -2 | -16% | 16µM* | ? | ? | .
COc1ccccc1NC(=S)NCc1ccccn1 | -2 | 4% | ? | 15% | -13% | 1%
COc1ccc(C(=O)Nc2ccc(OCc3ccccc3)cc2)cc1[N+](=O)[O-] | -2 | 0% | 9%[12.7 µM] | 27% | -8% | 5%[57.1 µM]
CSc1ncc(-c2ccc(Cl)cc2)[nH]1 | -3 | ? | 40µM* | 2% | -21% | ?
CCN(CC)CCNC(=O)c1[nH]c2ccc(OCc3ccccc3)cc2c1C | 13 | -22% | 50µM* | ? | ? | ?
COc1ccc(OC)c(S(=O)(=O)NCC(c2ccco2)N2CCc3ccccc32)c1 (stereo unspecified) | 6 | -25% | 50µM* | -34% | ? | ?
O=C(COc1ccc(F)cc1Cl)Nc1ccc(S(=O)(=O)Nc2nccs2)cc1 | 2 | -2% | 32µM* | 5% | -24% | -2%
O=C(CNC(=O)N1CC(=O)Nc2ccccc21)NCc1ccc(Cl)cc1 | 1 | . | . | 18% | -18% | 79µM*
COc1ccc(C2=NN(C(=O)CCCC(=O)O)C(c3cn(-c4ccccc4)nc3-c3ccccc3)C2)cc1 (stereo unspecified) | 13 | . | ? | 32% | 56µM* | 56µM*
CCCCOc1ccc(Nc2cc(Cl)ccc2C(=O)O)cn1 | 1 | . | 30%[0.501 µM] | -30% | ? | 71µM*
N#Cc1c(N)n(-c2ccc(N)cc2)c2nc3ccccc3nc12 | -6 | -2% | 15% | -2% | -25% | -4%
CC(C)C(=O)Nc1sc2c(c1-c1nc3ccccc3[nH]1)CCCC2 | -8 | -5% | 14µM* | 41% | -23% | 4%
COC(=O)c1cccc(Cn2c(Cl)c(/C=N/Nc3ccccc3C)sc2=O)c1 | -12 | -22% | 10µM* | -13% | ? | 35µM*
N#Cc1ccsc1NC(=O)CSc1nnnn1-c1ccc(O)cc1 | -61* | -28% | . | 19% | -22% | ?
CCCC/C=C/[C@H](c1ccccc1)[C@H](CO)Cc1ccc([N+](=O)[O-])cc1 | . | . | . | 31% | -10% | .
COc1c(C)cc(Br)cc1C(=O)NC(=S)Nc1ccc(Cl)c(C(=O)O)c1 | 6 | . | 50µM* | 18% | -20% | -2%
COc1ccc(C)c2sc(N(CCCN(C)C)C(=O)c3ccc(S(=O)(=O)N(C)C)cc3)nc12 | 1 | . | ? | 24% | -1% | .
N#CCC(=O)N1CCn2c1nc1ccccc12 | 1 | -6% | -33%[59 µM] | 26% | -11% | -4%
Cc1ccc2c(c1)c1nnc(SCC(=O)Nc3cccc(Cl)c3C)nc1n2CC(=O)O | -5 | 4% | ? | -17% | ? | 50µM*
CCOC(=O)Cc1csc(NC(=O)NC2(C(F)(F)F)Oc3cc(Cl)c(Cl)cc3O2)n1 | -6 | . | 13µM* | 3% | ? | ?
COc1ccc(N2CCN(CC(=O)Nc3ccc(C)cc3)CC2)cc1 | -5 | -2% | . | -4% | -26% | ?
CC(=O)Nc1cccc(NC(=O)C2(c3cccs3)CCOCC2)c1 | . | . | 7%[59 µM] | -9% | -8% | -4%
Oc1ccccc1C1C=C(c2ccc3c(c2)OCO3)NC(c2ccc(Br)cc2)N1 (stereo unspecified) | . | . | . | 15%[57 µM] | -17%[57.1 µM] | .
SMILES | PI5P4Ka inh | L3MBTL1 inh | G9a block | HP1b binding inh | JMJD2A Tudor | BAZ2B inh
COCCN1CCn2c(nc3cc(NC(C)=O)ccc32)C1 | -3 | . | 35µM* | 40% | -18% | -15%
CN(C)CCCN(C(=O)c1ccc(S(=O)(=O)N2CCOCC2)cc1)c1nc2cc3c(cc2s1)OCO3 | -1 | . | . | 39% | -12% | -14%
CCN(CC(=O)Nc1c(F)cccc1F)C(=O)c1cccc(S(=O)(=O)N2CCc3ccccc3C2)c1 | -6 | -3% | 26%[0.501 µM] | 3% | -14% | 6%
Oc1c(Br)cc(Cl)cc1C=Nc1ccccc1Br | ? | -2% | 4µM* | -6% | -21% | -36%
COc1ccccc1CNS(=O)(=O)c1ccc2[nH]cc(C(=O)O)c(=O)c2c1 | -9 | -10% | -21%[59 µM] | ? | 40µM* | -10%
CCOc1ccccc1-c1nnc2n1N=C(c1ccc(OC)cc1)CS2 | . | . | . | . | -26% | .
CCN(C(=O)Cn1cnc2c1c(=O)n(C)c(=O)n2C)c1ccccc1C | . | . | -5%[59 µM] | 13% | -16% | -3%
CCCCn1c(N)c(N(CC(C)C)C(=O)c2cc(-c3ccncc3)nc3ccccc23)c(=O)[nH]c1=O | -4 | -17% | 56µM* | 13% | -17% | 2%
CCOc1ccc(N2C(=O)CC(N3CCN(c4ccc([N+](=O)[O-])cc4)CC3)C2=O)cc1 (stereo unspecified) | -1 | 0% | 7.9µM* | 35% | -18% | -25%
N#CC1=C2SCN(Cc3ccco3)CN2C(=O)CC1c1ccccc1F (stereo unspecified) | . | . | 0.28µM* | 45µM* | 5µM* | 56µM*
COc1ccc(C2CC(=O)N3CN(C4CCCCC4)CSC3=C2C#N)cc1 (stereo unspecified) | . | . | 1.8µM* | ? | 7.1µM* | .
OC1NC(=S)N(c2ccccc2)C1O (stereo unspecified) | 9 | 9% | . | 44% | 3% | -5%
COc1cc(-c2cc3n(C)c(C)c(CCC(=O)O)c(=O)n3n2)cc(OC)c1OC | . | . | -30%[59 µM] | 9% | -19% | .
CCn1c(=O)c2c3c(sc2n2c(=S)[nH]nc12)CCC3 | -8 | . | 3.2µM* | 4% | 7.9µM* | 8%
O=C(CSc1n[nH]c(-c2ccccc2)n1)N1CCOCC1 | 3 | . | 3% | 24% | 2% | ?
COc1ccc(N2CCN(c3ncnc4onc(C)c34)CC2)cc1 | . | . | ? | 14% | -26% | 5%[57.1 µM]
Cc1nn(-c2ccccc2)c(N2CCCC2)c1/C=N/O | . | . | 1%[12.7 µM] | 28% | -3% | -7%
CN(C)c1ccc(C(=O)OCC(=O)Nc2ccc(N3CCOCC3)cc2)cc1 | -6 | 0% | 0% | 24% | 4% | -2%
Cc1cc(/C=C2\SC(=O)N(C)C2=O)c(C)n1-c1ccc(O)cc1 | -3 | 0% | 79µM* | -28% | ? | 50µM*
O=c1[nH]c(CN2CCN(CCO)CC2)nc2ccccc12 | 6 | 19% | 20%[59 µM] | 40% | -8% | -2%

High-throughput results deposited in PubChem by National Center for Advancing Translational Sciences (NCATS).
